RORgamma inh = blocks mouse ROR gamma transcriptional activity | P51450 | Drosophila S2 Gal4-RORgamma UAS-luciferase reporter, 20 h | AID 2551 | 5.4% of 310,000 active | Potency, µM (top dose mostly 53.6 µM), hits mostly inhibitors; note: nearly all actives have a fitted effect of over 60% in size
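Luciferase reporter read in Schneider cells carrying Gal4-RORγ (mouse) and UAS-Photinus luciferase; cells given compound 1 h before 700 uM copper sulfate induction, then incubated 20 h at ambient temperature.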
DT40 TDP1 CPT = DT40-hTDP1 cell growth loss with CPT; AID 686979; 12% of 420,000 active; Potency, µM (titrated, usually from 46.2 µM), actives largely listed as inhibitors; chicken DT40 Tdp1-/-;hTDP1 cells + 20 nM CPT, ATP luminescence, 48 h; note: nearly all actives have a fitted effect of over 55% in size
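Chicken DT40 Tdp1-/- cells stably complemented with human TDP1 were seeded at 400 cells/well in medium containing 20 nM camptothecin, exposed to pin-transferred compounds, and grown at 37 °C for at least 48 hr. Viability was read as ATP luminescence.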
TDP1 cell noCPT = qHTS for Inhibitors of human tyrosyl-DNA phosphodiesterase 1 (TDP1): qHTS in cells in absence of CPT. Potency, µM (titrated, usually from 46.2 µM), actives largely listed as inhibitors. 15% of 420,000 active. DT40 Tdp1-/- hTDP1 cells, no CPT, ATP luminescence, 48 h; note: nearly all actives have a fitted effect of over 55% in size
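Camptothecin absent (DMSO only). Human TDP1-complemented DT40 knockout cells, 400 cells/well, 37 °C for minimum 48 hr; ATP measured via CellTiter-Glo, 30 min dark incubation, luminescence.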
VP16 counter = counter-screen for ROR gamma inhibitors: Gal4-VP16 reporter | 3.5% of 310,000 active | Drosophila S2 Gal4-VP16 UAS-luciferase, luminescence, 20 h | Potency, µM (titrated, usually from 53.6 µM), most hits filed as inhibitors | AID 2546;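 note: Gal4-VP16 expression switched on by copper sulfate through the metallothionein promoter; nearly all actives have a fitted effect of over 50% in size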
TDP1 block = blocks human tyrosyl-DNA phosphodiesterase 1. Q9NUW8. recombinant TDP1, AlphaScreen DNA substrate cleavage. Potency, µM (top dose mostly 130 µM), usual class: inhibitors. 0.28% of 350,000 active. AID 485290; note: nearly all actives have a fitted effect of over 40% in size
Target sequence (Q9NUW8 whole entry, looked up): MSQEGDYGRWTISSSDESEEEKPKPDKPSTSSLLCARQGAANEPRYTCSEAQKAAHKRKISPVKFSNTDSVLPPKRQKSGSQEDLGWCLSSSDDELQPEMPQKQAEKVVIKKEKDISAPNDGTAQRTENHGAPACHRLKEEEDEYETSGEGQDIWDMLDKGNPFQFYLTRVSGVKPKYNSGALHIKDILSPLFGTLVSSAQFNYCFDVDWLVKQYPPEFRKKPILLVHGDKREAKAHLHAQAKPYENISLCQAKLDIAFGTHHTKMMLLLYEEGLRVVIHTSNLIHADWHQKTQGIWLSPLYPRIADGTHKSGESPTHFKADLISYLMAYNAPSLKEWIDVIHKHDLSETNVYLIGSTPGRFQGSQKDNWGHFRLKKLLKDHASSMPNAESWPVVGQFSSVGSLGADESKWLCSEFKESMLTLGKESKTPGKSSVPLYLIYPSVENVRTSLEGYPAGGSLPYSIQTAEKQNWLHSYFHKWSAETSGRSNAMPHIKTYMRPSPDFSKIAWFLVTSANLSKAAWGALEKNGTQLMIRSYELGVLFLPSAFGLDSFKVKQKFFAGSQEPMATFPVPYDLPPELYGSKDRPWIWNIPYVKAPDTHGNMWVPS
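Steps: enzyme plus compound, 15 min RT; add biotin/phosphotyrosine-FITC oligonucleotide (15 nM final), react 5 min; add donor/acceptor beads (10 ug/ml final), 10 min; read AlphaScreen. Tdp1 at 1 nM final.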
Hits are given with their value; – = inactive; ? = inconclusive; · = not tested or not shown; [ ] = dose if it differs, or a comment. Compounds with a hit are over-represented: about 19% of the library has one in this group of screens. Calls come from the whole dose curve; as a rule, active = well fitted curve in the direction sought with a large enough effect; inconclusive = small, poorly fitted or top-dose-only effect, or another doubt; inactive = no such curve, though single readings can be large; an effect the other way counts as inactive or inconclusive.

SMILES	RORgamma inh	DT40 TDP1 CPT	TDP1 cell noCPT	VP16 counter	TDP1 block
O=C(Nc1nc2ccccc2[nH]1)c1ccc(F)cc1	2.82µM	–	?	5.62µM	–
CC1CN(c2nc3ccccn3c(=O)c2/C=C(\C#N)S(=O)(=O)c2ccccc2)CC(C)O1 (centres undefined)	–	–	?	–	–
CNC(=O)c1cc(Oc2ccc(NC(=O)Nc3ccc(Cl)c(C(F)(F)F)c3)cc2)ccn1	?	20.6µM	23.1µM	8.91µM	–
CCn1cc(S(=O)(=O)c2ccccc2)c(=O)c2cc(F)c(N3CCCC3)cc21	·	21µM	?	·	–
COc1ccc(OCc2nnc(SCC(=O)Nc3ccc(C)cc3)o2)cc1	–	–	–	–	–
CC1(C)C2CCC1(C)C(NC(=O)COC(=O)c1ccc(S(C)(=O)=O)c([N+](=O)[O-])c1)C2 (centres undefined)	·	5µM	5.6µM	·	–
CCN(C(=O)CSc1nc2ccccc2n1Cc1ccc(C(=O)OC)cc1)c1ccccc1	·	21µM	13µM	·	–
O=C(NCCC1=CCCCC1)c1cc(S(=O)(=O)N2CCOCC2)ccc1F	·	13µM	?	·	–[0.505 µM]
CC1(C)c2ccccc2-c2nc3ccccc3cc2C1N1CCOCC1 (centres undefined)	·	–	?	·	·
C=C1[C@@H](O)CN(Cc2ccc(OC)cc2)S1(=O)=O	·	?	17.8µM	·	·
O=C(Nc1ccc(Cn2cccn2)cc1)c1ccc(COc2ccccc2Br)cc1	?	13µM	14.6µM	?	–
CC(=O)Nc1ccc(C2NC(=O)c3ccccc3O2)cc1 (centres undefined)	–	–	–	–	–
COC(=O)[C@H](C)NC(=O)[C@@H](C)CO	–[10 µM]	·	·	–[10 µM]	–[21 µM]
CC1CCCC(C)N1C(=O)COC(=O)c1ccc2c(c1)OCO2 (centres undefined)	?	–	29.1µM	–	–
Cc1cc(C)n(-c2nnc(SCC(=O)NC3CCCC3)c3ccccc23)n1	–	–	–	–	–
COCCN(Cc1cc2cc(C)ccc2n2nnnc12)C(=S)Nc1cccc(C)c1	?	?	?	–	–
Nc1ncnc(Nc2ccccc2)n1	–	–	–	–	–
Cc1nn(CC(=O)NCCc2ccccc2)c(=O)c2nn(-c3ccccc3)c(C)c12	·	–	–	·	–
CC(C)(C)[C@H](N)C(=O)N[C@H]1CCC2C3CC=C4C[C@@H](O)CC[C@]4(C)C3CC[C@@]21C (some centres undefined)	·	4.6µM	3.7µM	·	–
CN1C(=O)CC(NNC(=O)c2ccc(Cl)cc2)C1=O (centres undefined)	–	–	–	–	–
O=C(Nc1ccc(N2CCOCC2)cc1)c1cc2c(s1)CCCCC2	–	23.1µM	20.6µM	–	–
Cc1onc(-c2ccccc2Cl)c1C(=O)OCC(=O)c1ccc[nH]1	·	?	–	·	·
Cc1ccc(-c2nc(-c3cccnc3)no2)c(C)c1	–	–	?	–	–
CCCCCCCCCOC(=O)C[n+]1csc(CCO)c1C	–	?	10µM	–[0.365 µM]	–
COc1ccc(-c2cc3ccccc3oc2=O)cc1NC(=S)NC(=O)c1ccc2c(c1)OCCO2	?	12µM	9.2µM	–	–
SMILES	RORgamma inh	DT40 TDP1 CPT	TDP1 cell noCPT	VP16 counter	TDP1 block
CCCCN(CC)S(=O)(=O)c1ccc(C(=O)Nc2nnc(COC)o2)cc1	1.26µM	?	?	3.16µM	–
CCCOc1ccc2oc(=O)c3c(c2c1)CCCN3C(=O)CN1CCN(c2ncccn2)CC1	–	18µM	?	–	–
COc1ccc(CCNC(=O)Cn2ccc3cc(S(=O)(=O)N4CCCCC4)ccc32)cc1OC	·	?	?	·	–
CCOc1cc(OCC)cc(C(=O)N2CCC[C@H]2C(=O)N2CCC[C@H]2C(=O)NCc2cccc(OC)c2)c1	·	–	?	·	·
CCOc1ccccc1NC(=O)C1=C(C)Nc2ncnn2C1c1ccco1 (centres undefined)	·	–	?	·	–
Cc1cc(C(=O)N/N=C/C=C/c2ccccc2)n[nH]1	–	–	–	–	–
